The structures appear in SMILES notation. “And” between values parts separate entries of the source, which are not always exact repeats. Equal values may be shown once. This is part of a sample that, as a whole, favours compounds with a hit. Of some 83,000 tested, about 20% had one in any assay.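 How to read the values: 0–100, growth inhibition (40 = 60% inhibited); 0, no net growth; -100 to 0, cell death (-40 = 40% of starting cells died; -100 = all dead).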 The source made the active and inactive calls. Rule for the calls: active = growth percent below 10; inactive = the rest.

The test concerns HL-60(TB) leukemia. Kind of test: NCI-60 one-dose screen, 48 h (100 = growth as untreated, 0 = no growth, -100 = all killed). The conditions noted are these: 10 µM unless noted.
Consider `CCOP(=O)(OCC)OC[C@]12CCC(C)(C)CC1C1=CC[C@@H]3[C@@]4(C)CCCNC(C)(C)[C@@H]4CC[C@@]3(C)[C@]1(C)CC2` (some centres undefined), for which the growth was 34.7% (inactive).

For the compound `O=C(/C=C/c1cccc(F)c1)c1cccc(OCCCOc2cccc(C(=O)/C=C/c3cccc(F)c3)c2)c1`, the growth was 68.3% (inactive).

Consider `CC1(C)CC[C@]2(CN)CC[C@]3(C)C(=CC[C@@H]4[C@@]5(C)CCCNC(C)(C)[C@@H]5CC[C@]43C)[C@H]2C1`, for which the growth is 87% (inactive).

Take `COc1ccc(-c2nn(-c3ccc(S(C)(=O)=O)cc3)cc2/C=N/O)cc1`: the growth is 103% (inactive).

`CCOC(=O)c1c(NC(=O)c2cccc(C(F)(F)F)c2)sc2c3c(ccc12)OCN(C)C3`: the growth is -56.3% (active).

Take `COc1ccc(/C=N/NC(=O)c2cn(C3CC3)c3c(OC)c(N4CC5CCCNC5C4)c(F)cc3c2=O)cc1` (centres undefined): the growth was 80.6% (inactive).

For `CN1CCN(c2ccc3c(C(N)=O)c(NC(=O)c4ccc(C(C)(C)C)cc4)sc3c2)CC1`, the growth is 28.5% (inactive).

For the compound `O=C(O)c1ccc(-n2cc(CNc3cc(F)c(F)c(F)c3)c(-c3ccc(F)cc3)n2)cc1`, the growth is 103% (inactive).

`O=C(CSc1nnc(-c2cccs2)n1-c1ccccc1)Nc1ccc(F)cc1`: the growth was 69.5% (inactive).

As to `COc1ccc(NC(=O)Nc2ccc3c(ccn3C(=O)c3cccc(F)c3)c2)cc1`, the growth was 85.2% (inactive).

In the case of `CN1CCN(c2ccc(Nc3nc(NCCNS(=O)(=O)c4ccc(Cl)cc4)c4sccc4n3)cc2)CC1`, the growth is 80.1% (inactive).

As for `CC(=O)Nc1ccc(C)c(Nc2cc(-c3ccc(-n4cccn4)cc3)[nH]n2)c1`, the growth was 12.8% (inactive).

Take `COc1ccccc1/C=C/C=N/NC1=NC2C(S1)N(C)C(=O)N2C` (centres undefined): the growth was -22.1% (active).

Regarding `O=S(=O)(Oc1ccc(-c2cn3ccsc3n2)cc1)c1cccc(C(F)(F)F)c1`, the growth was 101% (inactive).

For `COc1cc2nc(-c3ccc(C(F)(F)F)cc3)cc(OCCCNCC3CCCO3)c2cc1OC` (centres undefined), the growth was 11.9% (inactive).

Turning to `CCOC(=O)Nc1ccc(-c2nc(-c3cccc(O)c3)c(-c3ccnc(Br)c3)[nH]2)cc1`, the growth is -11.1% (active).

On to `Cc1ccc(CSc2nc(-c3ccc(Cl)cc3)c(C#N)c(N3CCNCC3)n2)cc1`, for which the growth is 43.3% (inactive).

Take `O=C1[C@@H]2Cc3c([nH]c4ccccc34)[C@H](c3ccc(Br)cc3)N2C(=O)CN1C1CCN(Cc2c(Cl)cccc2Cl)CC1`: the growth was -79% (active).

Consider `Cc1cc(=O)oc2cc(OCCCOc3ccc(/C=C/C(=O)Nc4ccc(Cl)cc4)cc3)ccc12`, for which the growth is 86.1% (inactive).

As to `COc1cc2nc(Cl)nc(Nc3cccc(C4=Nc5c(N)nc(N)nc5NC(c5ccc(Cl)cc5)C4)c3)c2cc1OC` (centres undefined), the growth was -30.3% (active).

On to `Cc1nc(-c2cc3ccccc3oc2=O)ccc1C(=O)/C=C/c1ccc(N2CCOCC2)cc1`, for which the growth is 38.7% (inactive).

Consider `COc1ccc(C(=O)c2cc(C(=O)/C=C/c3c(Cl)cccc3Cl)c3cc(C)ccn23)cc1`, for which the growth was 101% (inactive).

`COc1cc(/C=C2\SC(=O)NC2=O)ccc1OCC(=O)Nc1ccc(C(=O)/C=C/c2cc3ccccc3nc2Cl)cc1`: the growth is 93.7% (inactive).

Take `COc1ccc(C2CC(c3ccc(Nc4nc(NCCO)nc(Nc5ccc(Cl)cc5)n4)cc3)=Nc3c(N)nc(N)nc3N2)cc1` (centres undefined): the growth was 36.6% (inactive).

For `C=C1CC[C@@H]2[C@](C)(CO)[C@H](O)CC[C@@]2(C)[C@@H]1C/C(O)=C1\CCOC1=O`, the growth is 95.3% (inactive).

As for `CC1=NC2=NC(=O)/C(=C3/N=C(C)C=C(c4ccccc4)N3N)NN2C(c2ccccc2)=C1`, the growth is 113% (inactive).

With `CCOC(=O)C1=C(C)Nc2nc3ccccc3n2C1c1ccccc1` (centres undefined), the growth was 85.6% (inactive).

In the case of `COc1ccc(C(=O)Nc2ncc(Cc3ccccc3Cl)s2)cc1`, the growth was -1.93% (active).

On to `COc1ccc(NC2=C(Cl)C(=O)c3nc(C)ccc3C2=O)cc1OC`, for which the growth was 9.95% (active).

As to `CC(C)=CCc1c(O)c(CC=C(C)C)c2c(c1O)C(=O)C1=C[C@@H]3C[C@H]4C(C)(C)O[C@@](C/C=C(\C)C(=O)O)(C3=O)[C@@]14O2`, the growth was -14.1% (active).

`O=C(CN1C(=O)/C(=C/c2ccccc2)SC1=S)N1CCOCC1`: the growth is 89.1% (inactive).

On to `NS(=O)(=O)c1ccc(Nc2nc(SCC(=O)c3ccc(Cl)cc3)nc3c2CCCC3)cc1`, for which the growth was 59.3% (inactive).

In the case of `O=C(CCCCCCN1CC(=O)N2[C@@H](c3ccc(Cl)s3)c3[nH]c4ccccc4c3C[C@H]2C1=O)NO`, the growth was 1.42% (active).

Consider `N/C(=N\c1nc2ccc([N+](=O)[O-])cc2s1)C(Cl)(Cl)Cl`, for which the growth is 20.7% (inactive).

For `CCOP(=O)(OCC)OC[C@]12CC[C@@H](C)[C@H](C)C1C1=CC[C@@H]3[C@@]4(C)CCCNC(C)(C)[C@@H]4CC[C@@]3(C)[C@]1(C)CC2` (some centres undefined), the growth was -67.7% (active).

In the case of `CN1CCN(c2ccc(NC(=O)Nc3ccc4c(ccn4-c4cccc(C(N)=O)n4)c3)cc2C(F)(F)F)CC1`, the growth is 66.1% (inactive).

Regarding `CN1CCN(c2nc(-c3csc(-c4ccccc4)n3)cc3ccccc23)CC1`, the growth is 6.57% (active).

For `O=C1CCCC2=C1C(c1c[nH]c3ccc(Br)cc13)Cc1cc(Br)ccc1N2` (centres undefined), the growth was 12.9% (inactive).

Regarding `C/C=C/CC(C)C(O)[C@H](NC(=O)[C@@H]1CCCN1C(=O)[C@](C)(CC)NC(=O)CCCCCCCCC)C(=O)N[C@@](C)(CC)C(=O)N[C@@H](CCC(N)=O)C(=O)N[C@H](CCC(N)=O)C(=O)NC(C)(C)C(=O)NC(C)(C)C(=O)N[C@@H](CCC(N)=O)C(=O)N[C@H](CC(C)C)C(=O)N[C@H](CO)CC(C)C` (some centres undefined), the growth is 52.5% (inactive) and -38.8% (active).

These data come from PubChem BioAssay (NCI).
